Source: PubChem BioAssay (NCI)
Compounds without any hit were thinned out: in the full panel of roughly 83,000, 20% have a hit.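 Compound tested at a single concentration for 48 hours in 96-well plates; a percent growth value below 10 was scored as active.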 Active and inactive are the calls of the source.

Legend:
Test in all cases: NCI-60 one-dose screen, 48 h (100 = growth as untreated, 0 = no growth, -100 = all killed)
Conditions in all cases: 10 µM unless noted
NCI-H23 lung = system: NCI-H23 lung
NCI-H226 lung = system: NCI-H226 lung
NCI-H322M lung = system: NCI-H322M lung
HOP-62 NSCLC = system: HOP-62 NSCLC
HOP-92 NSCLC = system: HOP-92 NSCLC
NCI-H522 lung = system: NCI-H522 lung
A549/ATCC NSCLC = system: A549/ATCC NSCLC
786-0 renal = system: 786-0 renal
COLO 205 colon = system: COLO 205 colon
NCI-H460 lung = system: NCI-H460 lung

Measured: growth

COc1ccc(-c2nc3sccn3c2-c2ccnc(NCCNS(=O)(=O)c3ccc(C(F)(F)F)cc3)n2)cc1
active: NCI-H226 lung 4.55% | NCI-H522 lung -1.01% | COLO 205 colon 0.693%
inactive: NCI-H23 lung 15.5% | NCI-H322M lung 37.1% | HOP-62 NSCLC 46.1% | HOP-92 NSCLC 13.4% | A549/ATCC NSCLC 18.9% | 786-0 renal 18.4%

Cc1sc(N=Nc2ccc(N(C)C)cc2)[n+]([O-])c1C
inactive: NCI-H23 lung 98.4% | NCI-H226 lung 92.6% | NCI-H322M lung 94.5% | HOP-62 NSCLC 106% | HOP-92 NSCLC 74.7% | NCI-H522 lung 98.4% | A549/ATCC NSCLC 100% | 786-0 renal 103% | COLO 205 colon 104%

COc1ccc(/C=C2\Oc3cc(OCCN4CCCC4)ccc3C2=O)c(OC)c1
inactive: NCI-H23 lung 88.5% | NCI-H226 lung 97.8% | NCI-H322M lung 101% | HOP-62 NSCLC 84.3% | HOP-92 NSCLC 79.7% | NCI-H522 lung 104% | A549/ATCC NSCLC 99.4% | 786-0 renal 88.2% | COLO 205 colon 92.8%

O=C(/C=C/CN1CCCCC1)Nc1cc2c(Nc3ccc(F)c(Cl)c3F)ncnc2cc1OCCOC(F)F
active: NCI-H322M lung 5.03% | HOP-92 NSCLC -39.2% | NCI-H522 lung -32%
inactive: NCI-H23 lung 26.3% | NCI-H226 lung 28.6% | HOP-62 NSCLC 20.6% | A549/ATCC NSCLC 18.2% | 786-0 renal 10.7% | COLO 205 colon 24.8%

O=C(CCl)NCCNc1nccc(Nc2ccc(S(=O)(=O)Nc3ccccn3)cc2)n1
active: NCI-H460 lung 2.9% | NCI-H522 lung -63.9% | 786-0 renal -34.5%
inactive: NCI-H23 lung 22.6% | NCI-H226 lung 48% | NCI-H322M lung 56.5% | HOP-62 NSCLC 26% | HOP-92 NSCLC 31.2% | COLO 205 colon 61.1%

CCN(CC)CCC(=O)c1cccc2ccccc12
active: NCI-H522 lung 9.95%
inactive: NCI-H23 lung 95.3% | NCI-H226 lung 104% | NCI-H322M lung 103% | HOP-62 NSCLC 112% | HOP-92 NSCLC 99.4% | A549/ATCC NSCLC 98.6% | 786-0 renal 102% | COLO 205 colon 124%

CCCCCCOc1ccc(C2(Cl)c3ccccc3N(C)c3ccccc32)cc1
inactive: NCI-H23 lung 24.5% | NCI-H226 lung 29.5% | NCI-H322M lung 57.1% | HOP-62 NSCLC 82.4% | HOP-92 NSCLC 83.1% | NCI-H522 lung 55.4% | A549/ATCC NSCLC 47.1% | 786-0 renal 47.2% | COLO 205 colon 61.7%

COc1cc(C2C3=C(COC3=O)Nc3c2ccc2c3CCCC2)cc2c1OCO2 (stereo not drawn)
inactive: NCI-H23 lung 16.4% | NCI-H322M lung 47% | HOP-62 NSCLC 21.9% | HOP-92 NSCLC 127% | A549/ATCC NSCLC 25% | 786-0 renal 18.7%
active: NCI-H226 lung -5.06% | NCI-H522 lung -35.1% | COLO 205 colon -67.7%

Clc1ccc2c(c1)NC1(CCSc3ccccc31)n1nccc1-2 (stereo not drawn)
inactive: NCI-H23 lung 98.5% | NCI-H226 lung 92.5% | NCI-H322M lung 95.1% | HOP-62 NSCLC 112% | HOP-92 NSCLC 91.6% | NCI-H522 lung 89.7% | A549/ATCC NSCLC 90% | 786-0 renal 96.9% | COLO 205 colon 114%

Cn1c(=O)c2c(nc3n2CCN(CCc2ccc(OCCN4CCOCC4)cc2)C3)n(C)c1=O
inactive: NCI-H23 lung 101% | NCI-H226 lung 100% | NCI-H322M lung 100% | HOP-62 NSCLC 106% | NCI-H460 lung 107% | HOP-92 NSCLC 96.6% | NCI-H522 lung 94.2% | 786-0 renal 99.6% | COLO 205 colon 115%

COc1ccc(C(=O)c2cc(OC)c(OC)c(OC)c2)cc1/C=C/C(=O)c1ccc(O)cc1
inactive: NCI-H23 lung 18.5% | NCI-H226 lung 58.5% | NCI-H322M lung 70.7% | HOP-62 NSCLC 88.9% | HOP-92 NSCLC 42.8% | A549/ATCC NSCLC 68.9% | 786-0 renal 26.4% | COLO 205 colon 54.3%
active: NCI-H522 lung -79.3%

O=S(=O)(c1ccccc1)n1ccc(-c2ccc3c(c2)CCO3)n1
inactive: NCI-H23 lung 78.4% | NCI-H226 lung 64.6% | NCI-H322M lung 91.4% | HOP-62 NSCLC 98.8% | HOP-92 NSCLC 41.8% | NCI-H522 lung 61.7% | 786-0 renal 90.3% | COLO 205 colon 96.9%

CC[C@H](C)[C@H]1NC(=O)[C@@H](N[C@](C)(O)[C@@H](N)CC(C)C)[C@@H](C)OC(=O)[C@H](Cc2ccc(OC)cc2)N(C)C(=O)[C@@H]2CCCN2C(=O)[C@H](CC(C)C)NC(=O)[C@@H](C)C(=O)[C@H](C(C)C)OC(=O)C[C@@H]1O
active: NCI-H23 lung -29.6% | NCI-H226 lung -11.1% | NCI-H322M lung -22.4% | HOP-62 NSCLC -31.1% | HOP-92 NSCLC -14.1% | NCI-H522 lung -37.7% | A549/ATCC NSCLC -22.7% | 786-0 renal -25.5% | COLO 205 colon -65.1%

O=Nc1c(-c2c(O)[nH]c3ccc([N+](=O)[O-])cc23)[nH]c2ccc(O)cc12
inactive: A549/ATCC NSCLC 10.6% | COLO 205 colon 65.8%
active: NCI-H23 lung 3.19% | NCI-H226 lung -4.7% | NCI-H322M lung 7.21% | HOP-62 NSCLC -9.77% | HOP-92 NSCLC -3.1% | NCI-H522 lung -79.1% | 786-0 renal 4.21%

CCOC(=O)CC(C#N)(CC(=O)OCC)C(=O)OCC
inactive: NCI-H23 lung 106% | NCI-H322M lung 112% | HOP-62 NSCLC 117% | NCI-H460 lung 115% | HOP-92 NSCLC 68% | NCI-H522 lung 114% | A549/ATCC NSCLC 84.6% | 786-0 renal 104% | COLO 205 colon 116%

COc1ccc(-c2nc3sccn3c2-c2ccnc(NCCCNS(=O)(=O)c3ccc(F)cc3)n2)cc1
inactive: NCI-H322M lung 41.2% | HOP-62 NSCLC 30.9% | NCI-H460 lung 19.5% | HOP-92 NSCLC 44.2% | A549/ATCC NSCLC 14% | 786-0 renal 35.5%
active: NCI-H23 lung 1.5% | NCI-H522 lung -1.46% | COLO 205 colon 1.87%

CCN(Cc1ccccc1)c1ccc(SC#N)cc1
active: NCI-H522 lung -26.7%
inactive: NCI-H23 lung 80.6% | NCI-H322M lung 91.6% | HOP-62 NSCLC 118% | NCI-H460 lung 90% | HOP-92 NSCLC 53.4% | A549/ATCC NSCLC 102% | 786-0 renal 73.4% | COLO 205 colon 50.4%

O=C1CCC(=O)N1Cc1ccccc1
inactive: NCI-H23 lung 86.7% | NCI-H322M lung 98.2% | HOP-62 NSCLC 107% | NCI-H460 lung 106% | HOP-92 NSCLC 89.9% | NCI-H522 lung 102% | A549/ATCC NSCLC 102% | 786-0 renal 104% | COLO 205 colon 111%

COC1=CC(c2ccc[nH]2)=N/C1=C\c1[nH]c(C)c(CCCn2cc(CCCCCCCCC[C@@H]3Cc4cc(O)ccc4C4CC[C@]5(C)[C@@H](O)CC[C@H]5C43)nn2)c1C (stereo partly drawn)
inactive: NCI-H23 lung 49.9% | NCI-H322M lung 44.6% | HOP-62 NSCLC 60.3% | NCI-H460 lung 37.3% | HOP-92 NSCLC 25.8% | NCI-H522 lung 24.5% | A549/ATCC NSCLC 48.3% | 786-0 renal 63.9% | COLO 205 colon 35.8%

CCC1CCc2nc3sc(C(=O)Nc4ccccc4F)c(N)c3cc2C1 (stereo not drawn)
inactive: NCI-H23 lung 78.2% | NCI-H322M lung 92.8% | HOP-62 NSCLC 76.4% | NCI-H460 lung 75.4% | HOP-92 NSCLC 58.3% | NCI-H522 lung 71.9% | A549/ATCC NSCLC 79.5% | 786-0 renal 91.4% | COLO 205 colon 64.2%

COc1cccc(NC(=O)Cn2cc3c(=O)oc4ccccc4c3n2)c1
inactive: NCI-H23 lung 102% | NCI-H322M lung 98.9% | HOP-62 NSCLC 116% | NCI-H460 lung 101% | HOP-92 NSCLC 93.8% | NCI-H522 lung 83.1% | A549/ATCC NSCLC 105% | 786-0 renal 98.4% | COLO 205 colon 101%

CC(=O)Nc1nc(C(=O)N2N=C(C)/C(=C/c3ccc(Cl)cc3)C2=O)cs1
inactive: NCI-H23 lung 102% | NCI-H322M lung 99% | HOP-62 NSCLC 97% | NCI-H460 lung 105% | HOP-92 NSCLC 95.7% | NCI-H522 lung 44.7% | A549/ATCC NSCLC 103% | 786-0 renal 100% | COLO 205 colon 104%

CCSc1nnc(NC(=O)COc2ccc(Cl)cc2C)s1
inactive: NCI-H23 lung 105% | NCI-H322M lung 120% | HOP-62 NSCLC 100% | NCI-H460 lung 112% | HOP-92 NSCLC 83.2% | NCI-H522 lung 94.4% | 786-0 renal 94.7% | COLO 205 colon 93.9%

C=C1C(=O)O[C@H]2[C@H]1CC/C(COC(=O)NCc1ccc(OC)cc1)=C\CC[C@@]1(C)O[C@@H]21
active: NCI-H522 lung -55.5% | COLO 205 colon -17.7%
inactive: NCI-H23 lung 74.2% | NCI-H322M lung 84.6% | HOP-62 NSCLC 67.5% | NCI-H460 lung 77.7% | HOP-92 NSCLC 63.3% | A549/ATCC NSCLC 69.1% | 786-0 renal 15.6%

COc1ccc(C2NC3=C(CCCC3)C(C#N)(C#N)C2(C#N)C#N)cc1 (stereo not drawn)
inactive: NCI-H23 lung 91.4% | NCI-H322M lung 109% | HOP-62 NSCLC 94.6% | NCI-H460 lung 97.6% | HOP-92 NSCLC 103% | NCI-H522 lung 23.8% | A549/ATCC NSCLC 106% | 786-0 renal 88.1% | COLO 205 colon 11.8%

CC(=O)C1CCC(C)=CC1=O (stereo not drawn)
inactive: NCI-H23 lung 102% | NCI-H322M lung 85.8% | HOP-62 NSCLC 111% | NCI-H460 lung 106% | HOP-92 NSCLC 96.9% | NCI-H522 lung 89.7% | A549/ATCC NSCLC 98.3% | 786-0 renal 91.8% | COLO 205 colon 116%

Cc1ccc(Cn2c(-c3nonc3N)nc3ccccc32)cc1
inactive: NCI-H23 lung 83.3% | NCI-H322M lung 86% | HOP-62 NSCLC 76.5% | NCI-H460 lung 71.4% | HOP-92 NSCLC 77.6% | NCI-H522 lung 66.4% | A549/ATCC NSCLC 57.3% | 786-0 renal 92.3% | COLO 205 colon 80%

CCC1CCc2nc3sc(C(=O)Nc4ccccc4C)c(N)c3cc2C1 (stereo not drawn)
inactive: NCI-H23 lung 51.1% | NCI-H322M lung 56.5% | HOP-62 NSCLC 54.5% | NCI-H460 lung 31.5% | HOP-92 NSCLC 41.9% | NCI-H522 lung 28.6% | A549/ATCC NSCLC 41.2% | 786-0 renal 50.6% | COLO 205 colon 17%

Cc1ccc(C2=NN(c3ccc(S(N)(=O)=O)cc3)C(c3cn(-c4ccccc4)nc3-c3ccccc3)C2)cc1 (stereo not drawn)
inactive: NCI-H23 lung 93.8% | NCI-H322M lung 101% | NCI-H460 lung 38.9% | HOP-92 NSCLC 27.7% | NCI-H522 lung 75.2% | A549/ATCC NSCLC 65% | 786-0 renal 109% | COLO 205 colon 101%
